Measurements reported in PubChem BioAssay AID720597 (Broad Institute, 2013).
Entries with a potency or affinity are not part of this list.

The compounds below were run against NAD-dependent protein deacylase sirtuin-5, mitochondrial (Homo sapiens) (UniProt Q9NXA8) (assay: SIRT5 deacylase inhibitors, dose response, biochemical, fluorescence imaging, cherry-pick, set 6 (AID 720597;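 also: lower AMC signal can also come from blocking the trypsin step; 0% = median of neutral control wells and -100% = median of positive control wells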)). Settings: Purified SirT5, succinyl-peptide-AMC/trypsin fluorescence; series mostly up to 15 µM; activity change, negative = inhibition: at the top concentration;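 active = fitted half-maximal dose no more than twice the top valid tested dose, for compounds that lower signal; inconclusive = fit invalid, or curve flat with activity between -70 and -30; inactive = potency past limit, curve flat within ±30, or signal increasing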.
NAD-dependent protein deacylase sirtuin-5, mitochondrial (Homo sapiens), sequence (Q9NXA8 whole entry, looked up): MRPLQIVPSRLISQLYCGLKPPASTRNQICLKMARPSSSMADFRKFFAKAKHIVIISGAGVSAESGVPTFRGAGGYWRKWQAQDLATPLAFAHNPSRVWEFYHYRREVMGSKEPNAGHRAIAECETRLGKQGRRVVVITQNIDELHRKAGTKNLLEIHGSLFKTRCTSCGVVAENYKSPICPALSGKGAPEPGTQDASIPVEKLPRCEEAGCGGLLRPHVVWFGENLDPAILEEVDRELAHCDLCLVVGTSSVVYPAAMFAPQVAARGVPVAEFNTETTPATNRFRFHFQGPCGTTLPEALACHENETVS

Activity change, negative = inhibition, inactive:
NC(=O)NCC#Cc1ccc2c(c1)[C@]1(C(=O)N2)[C@H](c2ccccc2OCCO)N2[C@H](c3ccccc3)[C@H](c3ccccc3)OC(=O)[C@H]2[C@@H]1C(=O)N1CCN(c2ncccn2)CC1 -16.3%
CC(C)CC#Cc1ccc2c(c1)O[C@H](CN(C)S(=O)(=O)c1cccc(F)c1)[C@H](C)CN([C@H](C)CO)S2(=O)=O -21.9%
COc1ccc(C#Cc2ccc3c(c2)[C@]2(C(=O)N3)[C@H](C(=O)N3CCN(c4ncccn4)CC3)[C@H]3C(=O)O[C@H](c4ccccc4)[C@H](c4ccccc4)N3[C@@H]2c2ccc(OCCO)cc2)cc1 11%
C[C@H]1CN([C@@H](C)CO)C(=O)c2cc(NC(=O)C3CC3)ccc2O[C@H]1CN(C)S(=O)(=O)c1cn(C)cn1 -9.34%
C[C@H](CO)N1C[C@H](C)[C@@H](CN(C)C(=O)c2ccc3c(c2)OCO3)Oc2cc(/C=C/c3ccccc3)ccc2S1(=O)=O 30.9%
C[C@@H]1CN([C@@H](C)CO)C(=O)c2cccc(NC(=O)c3ccncc3)c2O[C@H]1CN(C)S(C)(=O)=O 21.9%
CN(C)C(=O)c1ccc(-c2ccc([C@H]3[C@H](CO)N4CCCCN(CCC(F)(F)F)C[C@@H]34)cc2)cc1 -22.6%
C[C@@H]1CN([C@@H](C)CO)C(=O)c2cc(NC(=O)Nc3ccc(F)cc3)ccc2O[C@@H]1CN(C)S(=O)(=O)c1ccc(Cl)cc1 5.11%
COc1cccc(NC(=O)N2CC(=O)N3[C@H](C2)[C@H](c2ccc(C#CCC4CCCC4)cc2)[C@@H]3CO)c1 -16.2% [at 16 µM]
C[C@@H]1CN([C@@H](C)CO)C(=O)c2cc(NC(=O)Nc3cccc4ccccc34)ccc2O[C@@H](C)CCCCO[C@@H]1CN(C)S(=O)(=O)c1ccc(Cl)cc1 7.77%
C[C@@H]1CCCCO[C@@H](CN(C)S(=O)(=O)c2ccc(Cl)cc2)[C@H](C)CN([C@@H](C)CO)C(=O)c2cc(NS(=O)(=O)c3ccccc3)ccc2O1 -16.3%
O=C(c1cnccn1)N1CC(=O)N2[C@H](CO)[C@@H](c3ccc(C4=CCCCC4)cc3)[C@@H]2C1 -5.88%
C[C@@H]1CCCCO[C@@H](CN(C)C(=O)C2CCCCC2)[C@H](C)CN([C@@H](C)CO)C(=O)c2cc(NC(=O)Nc3ccc(F)cc3)ccc2O1 -14.3%
C[C@H]1CN([C@@H](C)CO)C(=O)c2cccc(NC(=O)CCCCCC(=O)Nc3ccccc3N)c2O[C@@H]1CN(C)Cc1ccc(Oc2ccccc2)cc1 -22.4%
C[C@H]1CN([C@@H](C)CO)C(=O)c2ccccc2-c2ccccc2CO[C@@H]1CN(C)Cc1ccc(C(F)(F)F)cc1 7.02%
Cc1ccc(S(=O)(=O)N(C)C[C@H]2OCCCC[C@H](C)Oc3ccc(NS(=O)(=O)c4ccccc4)cc3C(=O)N([C@@H](C)CO)C[C@@H]2C)cc1 -9.79%
COc1cccc(S(=O)(=O)N(C)C[C@@H]2Oc3ncc(-c4cccc(C(F)(F)F)c4)cc3C(=O)N([C@H](C)CO)C[C@@H]2C)c1 -26.8%
COc1ccc(S(=O)(=O)N(C)C[C@@H]2OCCCC[C@@H](C)Oc3ccc(NS(=O)(=O)c4ccc(C)cc4)cc3C(=O)N([C@@H](C)CO)C[C@@H]2C)cc1 -14.6%
COc1cccc(C(=O)Nc2ccc3c(c2)C(=O)N(C)C[C@H](OC)[C@@H](C)CN(CCc2ccccc2)[C@H](C)CO3)c1 6.36%
CS(=O)(=O)Nc1ccc2c(c1)[C@H]1C[C@@H](CC(=O)NCCc3ccccc3)O[C@@H](CO)[C@H]1O2 -16.6%
O=C(NCC[C@@H]1CC[C@H](NC(=O)C2CC2)[C@H](CO)O1)c1cc(Cl)cc(Cl)c1 26.4%
Cc1noc(C)c1NC(=O)N(C)C[C@@H]1OCCCC[C@H](C)Oc2ccc(NC(=O)Nc3ccc(F)cc3)cc2C(=O)N([C@@H](C)CO)C[C@@H]1C -8.47%
O=S(=O)(N[C@@H]1CC[C@@H](CCn2cc(Cc3ccccc3)nn2)O[C@H]1CO)c1ccccc1F 8.56%
Cc1ccc(-c2ccc([C@@H]3[C@@H](CO)N4CCCCN(S(=O)(=O)c5cccc(C)c5)C[C@H]34)cc2)cc1 7.83%
CN(C)c1ccc2c(c1)[C@@H]1C[C@@H](CC(=O)NCc3ccccc3)O[C@H](CO)[C@@H]1O2 -3.65%
COc1ccc(S(=O)(=O)Nc2ccc3c(c2)C(=O)N([C@H](C)CO)C[C@H](C)[C@H](CN(C)Cc2ccc(C(F)(F)F)cc2)OCCCC[C@@H](C)O3)cc1 6.62% [at 16 µM]
CC(C)CC#Cc1ccc2c(c1)O[C@H](CN(C)C(=O)NC1CCCC1)[C@@H](C)CN([C@@H](C)CO)S2(=O)=O -31.7%
C[C@H](CO)N1C[C@H](C)[C@H](CN(C)Cc2cccc(F)c2)Oc2ncc(C#C[C@@H](C)O)cc2C1=O -7.02%
CO[C@H]1CN(C)C(=O)c2cc(NC(=O)NC3CCCCC3)ccc2OC[C@H](C)N(CCc2ccccc2)C[C@@H]1C 3.06%
C[C@@H]1CN([C@@H](C)CO)S(=O)(=O)c2ccc(C#CC3CC3)cc2O[C@@H]1CN(C)C(=O)c1cccc(F)c1 -3.94%
CC(C)CC#Cc1ccc2c(c1)O[C@H](CN(C)C(=O)C1CCCCC1)[C@H](C)CN([C@@H](C)CO)S2(=O)=O -8.11%
COc1ccc(S(=O)(=O)N(C)C[C@@H]2OCCCC[C@@H](C)Oc3ccc(NC(=O)Nc4ccc(C(F)(F)F)cc4)cc3C(=O)N([C@@H](C)CO)C[C@@H]2C)cc1 10.5%
Cc1ccc(S(=O)(=O)Nc2ccc3c(c2)CC(=O)N([C@@H](C)CO)C[C@H](C)[C@@H](CN(C)Cc2ccc(-c4ccccc4)cc2)O3)cc1 33.9%
O=C(CN1CCOCC1)NCC[C@@H]1CC[C@H](NC(=O)Nc2ccc(F)cc2)[C@H](CO)O1 34.6%
C[C@@H]1CN([C@H](C)CO)C(=O)c2cc(C#CCN(C)C)cnc2O[C@@H]1CN(C)Cc1ccncc1 17.4%
C[C@H]1CN([C@@H](C)CO)S(=O)(=O)c2ccc(C#Cc3ccc(F)cc3)cc2O[C@@H]1CN(C)S(C)(=O)=O 8.38%
C[C@@H]1CN([C@H](C)CO)C(=O)c2c(c3ccccc3n2C)-c2ccccc2CO[C@@H]1CN(C)S(=O)(=O)c1ccc(C(F)(F)F)cc1 5.77%
COc1ccccc1-c1ccc2c(c1)O[C@@H](CN(C)S(=O)(=O)c1ccc(F)cc1)[C@@H](C)CN([C@@H](C)CO)S2(=O)=O -7.03%
O=C(C1CCC1)N1CC[C@H]2[C@H](CO)Nc3ccc(C#Cc4cccc(F)c4)cc3[C@H]21 -12.4%
CCCC#Cc1ccc2c(c1)O[C@H](CN(C)Cc1ccccc1)[C@@H](C)CN([C@H](C)CO)S2(=O)=O -1.29%
